A short description of experiment [1]: qHTS profiling of the MIPE4 collection as inhibitors of Plasmodium falciparum (3D7) proliferation (AID 743344).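 Note: scaled between DMSO vehicle wells and 0.29 µM artemisinin as full inhibition.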 The conditions noted are these: P. falciparum 3D7 in erythrocytes, SYBR Green DNA fluorescence, 72 h; at 28.5 µM unless noted. In outline: (§1)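 Erythrocytes infected with P. falciparum (0.3% parasitemia, 2.5% hematocrit) incubated with compounds 72 h at 37 C, 5% CO2. Lysis with saponin/Triton buffer containing SYBR Green I, overnight at room temperature in the dark; DNA fluorescence (485/535 nm) normalised to 0.29 uM artemisinin and DMSO.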
On the technique in general: qHTS replaces the single test concentration by a dilution series.

A short description of experiment [2]: qHTS profiling of the MIPE4 collection as inhibitors of Plasmodium falciparum (DD2) proliferation (AID 743345). The note with it: P. falciparum Dd2 in erythrocytes, SYBR Green DNA, 72 h; at 28.5 µM unless noted. In outline: as §1
The nature of experiment [3]: qHTS profiling of the MIPE4 collection as inhibitors of Plasmodium falciparum (DD2) proliferation (Rep 2) (AID 743346). The note with it: P. falciparum Dd2 in erythrocytes, SYBR Green DNA, 72 h; at 28.5 µM unless noted. Summed up:
as §1

The nature of experiment [4]: qHTS profiling of the MIPE4 collection as inhibitors of Plasmodium falciparum (HB3) proliferation (AID 743347).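 Note: plate controls were DMSO vehicle wells for no effect and artemisinin wells for full effect.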 The conditions noted are these: P. falciparum HB3 in erythrocytes, SYBR Green DNA, 72 h; at 28.5 µM unless noted. Summed up:
as §1

The nature of experiment [5]: High-throughput drug toxicity screening in the BPDCN cell line Gen2.2 (AID 1224824).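 Note: cells exposed to compounds for 48 h before reading.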 The conditions noted are these: Gen2.2 BPDCN cells; at 45.8 µM (top of the series) unless noted. Summed up: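 Gen2.2 cells, 500 per well in phenol red-free RPMI with 10% FBS, exposed to compounds 48 h at 37 C, 5% CO2; viability by CellTiter-Glo luminescence. Percent activity scaled to DMSO (100%) and 9.2 uM bortezomib final (0%).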

Experiment [6] is described as follows: High-throughput drug toxicity screening in the BPDCN cell line Cal-1 (AID 1224825). The conditions noted are these: Cal-1 BPDCN cell viability, qHTS; at 45.8 µM (top of the series) unless noted. Summed up: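 Exponentially growing Cal-1 cells, 500 per well in phenol red-free RPMI with 10% FBS, were exposed to compounds for 48 h at 37 °C, 5% CO2. Viability was read by CellTiter-Glo luminescence and normalised to DMSO (100%) and 9.2 uM bortezomib (0%).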

A short description of experiment [7]: qHTS assay for measurement of the activity of small molecule inhibitors on Zika virus induced Caspase-3 activity in human astrocytoma cells (AID 1224859; active = well fitted curve in the direction sought with a large enough effect; an effect the other way counts as inactive or inconclusive;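 note: plate controls were ZIKV-infected untreated cells for no effect and uninfected cells for full effect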). Summed up: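 Luminescent caspase-3/7 read-out (30 min reagent, room temperature) in human SNB-19 cells infected 6 h with ZIKV (2 FFU/cell) after 1 h compound pre-incubation; Data were normalised to uninfected and infected wells.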

Experiment [8] in a line: qHTS profiling for inhibitors of Plasmodium falciparum (3D7) proliferation (AID 743322).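 Note: infected erythrocytes exposed to compound for 72 h before lysis; 100% = DMSO vehicle wells and 0% = 0.29 µM artemisinin.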 The note with it: P. falciparum 3D7 proliferation; at 28.7 µM (top of the series). Summed up: as §1
A short description of experiment [9]: qHTS profiling for inhibitors of Plasmodium falciparum (DD2) proliferation (AID 743323). The note with it: lower = more inhibition; at 28.7 µM (top of the series). In outline: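 SYBR Green fluorescence (ex 485, em 535 nm) of lysed cultures gives parasite DNA content; wells normalized to artemisinin (0.29 uM) and DMSO controls. Infected red cells: 0.3% parasitemia, 2.5% hematocrit, 72 h, 37 C.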

The nature of experiment [10]: qHTS profiling for inhibitors of Plasmodium falciparum (HB3) proliferation (AID 743324; active = well fitted curve in the direction sought with a large enough effect; an effect the other way counts as inactive or inconclusive;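 note: 100% = DMSO vehicle wells and 0% = artemisinin-treated control wells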). The conditions noted are these: Plasmodium falciparum HB3 blood-stage proliferation; at 28.7 µM (top of the series). Summed up:
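P. falciparum HB3 grown in erythrocytes (0.3% parasitemia, 2.5% hematocrit final) with compound for 72 h at 37 C, 5% CO2. Parasite DNA detected by SYBR Green after saponin/triton lysis overnight; normalized to 0.29 uM artemisinin and DMSO.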

Experiment [11] can be described thus: qHTS Screen of the MIPE 4.0 Collection Against Ewings Sarcoma (TC71) (AID 1259253; active = well fitted curve in the direction sought with a large enough effect; an effect the other way counts as inactive or inconclusive; note: nearly all actives have a fitted effect of over 40% in size; note: potency is the fitted concentration of half-maximal effect). In outline: (§2)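 Measured: ATP luminescence (CellTiter-Glo) 10 min after reagent addition, following 48 h drug treatment. Relative luciferase units converted to percent activity, with no-cell wells as full and DMSO wells as zero inhibition.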
The nature of experiment [12]: qHTS Screen of the MIPE 4.0 Collection Against Ewings Sarcoma (EW8) (AID 1259255; active = well fitted curve in the direction sought with a large enough effect; an effect the other way counts as inactive or inconclusive; note: nearly all actives have a fitted effect of over 35% in size; note: potency is the fitted concentration of half-maximal effect;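 for viability: 100% = DMSO-treated cells and 0% = medium-only wells without cells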). In outline:
as §2

Experiment [13] in a line: qHTS Screen of the MIPE 4.0 Collection Against Ewings Sarcoma (RDES) (AID 1259252; active = well fitted curve in the direction sought with a large enough effect; an effect the other way counts as inactive or inconclusive; note: potency is the fitted concentration of half-maximal effect; nearly all actives have a fitted effect of over 35% in size). In outline:
as §2

A short description of experiment [14]: qHTS assay for small molecule agonists of the antioxidant response element (ARE) signaling pathway measured by Nrf2-dependant transcriptional activity - cell viability counter screen (AID 720653; active = well fitted curve in the direction sought with a large enough effect in the repeat runs; an effect the other way counts as inactive or inconclusive; note: % is set by controls: 0 for no effect and ±100 for the full control effect). The conditions noted are these: ARE-bla HepG2 viability, CellTiter-Glo ATP luminescence, 16 h; max response: stronger effect = lower value. Summed up: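 ARE-bla HepG2 cells (2,000/well) rested 5 hrs at 37C/5% CO2, then exposed to compounds in DMSO for 16 hrs. Viability was read in the same wells as intracellular ATP by luminescence, 30 min at room temperature after reagent addition.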

Experiment [15] in a line: qHTS assay for cell viability of the p53RE-bla HCT-116 cell line (AID 743292; active = well fitted curve in the direction sought with a large enough effect; an effect the other way counts as inactive or inconclusive; note: % is set by controls: 0 for no effect and ±100 for the full control effect; nearly all actives have a fitted effect of over 55% in size). In outline: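 Intracellular ATP of p53RE-bla HCT-116 cells measured by luciferase luminescence following 16 h compound incubation at 37 C; DMSO-only wells served as vehicle controls.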

Where “and” joins values, the source holds several entries; their conditions need not be identical. Equal values may be shown once. Inconclusive results are not listed. Calls of active or inactive are those of the source. Unless noted, the rule behind the calls is not given here.

Turning to `N#CC(=C(N)Sc1ccccc1N)C(C#N)=C(N)Sc1ccccc1N`, the parasite growth, % of DMSO control in experiment [1] was found to be 4.41%. Besides, the parasite growth remaining, % of DMSO control (lower = more inhibition) in experiment [2] amounted to 12.1%. For the same compound, the parasite growth, % of control (lower = inhibition) in experiment [3] was 10.6%. In [4], this compound registered a growth, % of control of 5.29%. Also, in experiment [5], the cell viability, % of control (lower = more cytotoxic) stood at 16.6%. Further, in experiment [6], the viability (% of control) was found to be 12.1%. The Potency result in [7] is “inactive”.

Consider `O=c1cc(CN2CCOCC2)occ1OCCCCCSc1ccnc2cc(C(F)(F)F)ccc12`, for which, in experiment [8], the remaining parasite growth % (stronger effect = lower value) is 28.8%. The compound also gave an activity, percent of control in experiment [9] of 26.8%. This compound also registered a remaining proliferation (% of control), lower = more inhibition in [10] of 17.5%. The compound further displayed a parasite growth, % of DMSO control in experiment [1] of 36.7%. Besides, the parasite growth, % of control (lower = inhibition) in [3] is 33.6%. The compound also gave a growth, % of control in experiment [4] of 12.1%. Moreover, the cell viability, % of control (lower = more cytotoxic) in experiment [5] amounted to 186%. For the same compound, the viability (% of control) in experiment [6] came to 75.4%. The Potency entry in experiment [7] was “inactive”.

In experiment [2], `CC(C)(C)Cn1c(N)nc2ccc(-c3[nH]c(C(C)(C)C)nc3-c3ccc(F)cc3)nc21` came in with a parasite growth remaining, % of DMSO control (lower = more inhibition) of 9.48%. This compound also gave a growth, % of control in [4] of 4.94%. In addition, the cell viability, % of control (lower = more cytotoxic) in experiment [5] amounted to 207%. For the same compound, the viability (% of control) in [6] turned out to be 59.3%. Besides, in experiment [7], the Potency entry is “inactive”.

Take `O=C1C[C@@H](c2ccc(O)cc2)Oc2cc(O)cc(O)c21`: the parasite growth, % of DMSO control in [1] was found to be 20%. For the same compound, the growth, % of control in experiment [4] was determined as 5.63%. Further, the cell viability, % of control (lower = more cytotoxic) in experiment [5] is 70.3%. The viability (% of control) in experiment [6] turned out to be 103%. Moreover, in experiment [11], the Potency result was “inactive”. Also, the Potency in experiment [12] is 13.2 µM (active).

`CN(C[C@@H]1COCCO1)S(=O)(=O)Nc1ccc2ccc3ncc(-c4cnn(C)c4)cc3c(=O)c2c1` returned a parasite growth, % of DMSO control in experiment [1] of 13.4%. The parasite growth remaining, % of DMSO control (lower = more inhibition) in [2] is 47.9%. In addition, the parasite growth, % of control (lower = inhibition) in [3] is 21.5%. In addition, the growth, % of control in experiment [4] turned out to be 7.9%. The cell viability, % of control (lower = more cytotoxic) in experiment [5] was 12.9%. Moreover, the viability (% of control) in experiment [6] stood at 7.57%. Moreover, the Potency entry in experiment [7] is “inactive”. Further, in experiment [12], the Potency was 18.7 µM (active).

In experiment [1], `COC(=O)C1=CO[C@@H](O)[C@@H]2C(CO)=CC[C@@H]12` yielded a parasite growth, % of DMSO control of 83%. The parasite growth remaining, % of DMSO control (lower = more inhibition) in [2] came out at 85.9%. Moreover, the parasite growth, % of control (lower = inhibition) in [3] came out at 98.4%. This compound also showed a growth, % of control in experiment [4] of 91%. For the same compound, the cell viability, % of control (lower = more cytotoxic) in [5] was found to be 17.3%. Besides, in experiment [6], the viability (% of control) came out at 16.7%. For the same compound, the Potency entry in experiment [7] and in experiment [12] was “inactive” throughout.

For `O=C1C(Cl)=C(NCCN2CCOCC2)C(=O)c2ncccc21`, the remaining parasite growth % (stronger effect = lower value) in experiment [8] was 34.6%. Further, in [9], the activity, percent of control came out at 17.3%. Moreover, in experiment [10], the remaining proliferation (% of control), lower = more inhibition came out at 26.6%. The compound further displayed a parasite growth remaining, % of DMSO control (lower = more inhibition) in experiment [2] of 18%. The compound also had a growth, % of control in experiment [4] of 10.3%. Besides, the cell viability, % of control (lower = more cytotoxic) in experiment [5] turned out to be 2.36%. In experiment [6], the viability (% of control) came out at 0.784%. Further, the Potency in [13] is 8.33 µM (active); in experiment [11], 6.62 µM (active); in experiment [12] it was 3.72 µM (active).

In the case of `O=c1c(O)c(-c2ccc(O)cc2)oc2cc(O)cc(O)c12`, the max response in experiment [14] was -6.13% (inactive) and -4.97% (inactive). Moreover, in [15], the Potency result was “inactive”. In experiment [1], the parasite growth, % of DMSO control is 24.5%. The compound further displayed a parasite growth remaining, % of DMSO control (lower = more inhibition) in [2] of 97.3%. The parasite growth, % of control (lower = inhibition) in experiment [3] is 27.5%. The compound further had a growth, % of control in experiment [4] of 19.7%. The cell viability, % of control (lower = more cytotoxic) in [5] came out at 140%. Besides, in experiment [6], the viability (% of control) amounted to 13.1%. Besides, the Potency was 16.6 µM (active) in experiment [13], 18.7 µM (active) in [11] and 11.8 µM (active) in [12].

In [1], `CO[C@H]1C[C@@H]2CC[C@@H](C)[C@@](O)(O2)C(=O)C(=O)N2CCCC[C@@H]2C(=O)O[C@H]([C@H](C)C[C@@H]2CC[C@H](OP(C)(C)=O)[C@H](OC)C2)CC(=O)[C@H](C)C=C(C)[C@@H](O)[C@@H](OC)C(=O)[C@H](C)C[C@H](C)C=CC=CC=C1C` had a parasite growth, % of DMSO control of 4.92%. The compound further showed a parasite growth remaining, % of DMSO control (lower = more inhibition) in experiment [2] of 6.6%. For the same compound, the parasite growth, % of control (lower = inhibition) in [3] was 9.19%. Moreover, the growth, % of control in experiment [4] turned out to be 8.46%. Moreover, in experiment [5], the cell viability, % of control (lower = more cytotoxic) worked out at 10.4%. In [6], the viability (% of control) was determined as 5.8%. Also, in experiment [7], the Potency entry is “inactive”.

`COc1cc2ncnc(Nc3ccc(F)c(Cl)c3)c2cc1OCCCN1CCOCC1`: the cell viability, % of control (lower = more cytotoxic) in experiment [5] amounted to 14.5% [at 92.2 µM]. The viability (% of control) in [6] was 4.41% [at 92.2 µM]. In addition, in experiment [13], the Potency was 10.8 µM (active).

As for `O=C1NC(=O)C(=Cc2ccc3c(c2)OC(F)(F)O3)S1`, in [1], the parasite growth, % of DMSO control amounted to 86.7%. Moreover, the parasite growth remaining, % of DMSO control (lower = more inhibition) in [2] was 95.4%. Moreover, the parasite growth, % of control (lower = inhibition) in [3] is 126%. In addition, the growth, % of control in [4] is 125%. Further, the cell viability, % of control (lower = more cytotoxic) in [5] was 54.2%. Also, the viability (% of control) in experiment [6] worked out at 83%. Also, the Potency entry in [7] is “inactive”.

Values taken from PubChem BioAssay (NCATS).
